LEDGF integ inh: blockers of LEDGF/p75-dependent integrase strand transfer – biochemical, TR-FRET, high throughput, primary screen; HIV-1 integrase (with human LEDGF/p75); TR-FRET IN-LEDGF/p75 DNA integration, Eu/Cy5; inhibition, % at 3.7 µM; 370,000 compounds, 0.64% hits; AID 743269, 2014;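 active = inhibition above the screen-wide mean plus 3 SD, cut at about 13% in these data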;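 also: signal is the Cy5 over europium emission ratio at 671 and 618 nm; 0% = plate median of compound wells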
rCAG binder: binders of r(CAG) RNA repeats, primary screen, biochemical, fluorescence. r(CAG) RNA repeat, TO-PRO-1 dye displacement fluorescence. inhibition, % at 3 µM. 370,000 compounds, 1.3% hits. AID 651821, 2012;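 active = inhibition above the plate cutoff, the mean of all test compounds on that plate plus 3 SD, cut at about 35% in these data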;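 also: 0% = DMSO alone and 100% = 100 µM mitoxantrone as full dye displacement; higher means more dye released from RNA so lower well fluorescence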
MBD2 DNA inh: inhibitors of MBD2 binding to methylated DNA, primary screen, biochemical, TR-FRET, DNA-binding domain, human; Methyl-CpG-binding domain protein 2 (Homo sapiens), Q9UBB5; MBD2 binding to methylated oligonucleotide; inhibition, % at 4.4 µM; 370,000 compounds, 0.31% hits; AID 686964, 2013; in the data active = inhibition above about 13%
PG9 binder: binders of HIV-1 gp120 antibody PG9, primary screen, biochemical, TR-FRET. TR-FRET gp120-PG9 antibody binding. inhibition, % at 6.7 µM. 360,000 compounds, 0.43% hits. AID 624416, 2012; in the data active = inhibition above about 8.5%
DNMT1 inh: human DNMT1 methyltransferase inhibitors, primary screen, biochemical, molecular beacon, fluorescence, HinP1I cleavage, uHTS | 360,000 compounds, 0.83% hits | DNA (cytosine-5)-methyltransferase 1 (Homo sapiens), P26358 | inhibition (reported as % activation of signal), % at 10 µM; in the data active = inhibition above about 50%
UHRF1 binding: UHRF1 methylated DNA binding inhibitors, primary screen, counter-screen for MBD2 inhibitor project, biochemical, TR-FRET, human UHRF1, single concentration. 370,000 compounds, 0.75% hits. UHRF1 binding to methylated oligo. E3 ubiquitin-protein ligase UHRF1 (Homo sapiens), Q96T88. inhibition, % at 4.4 µM; in the data active = inhibition above about 21%;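 also: UHRF1 SRA domain binding a hemimethylated CpG hairpin DNA probe; 0% = median of test compound wells and 100% = reference inhibitor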
Target sequence (Q96T88 whole entry, looked up, the tested form may be a part): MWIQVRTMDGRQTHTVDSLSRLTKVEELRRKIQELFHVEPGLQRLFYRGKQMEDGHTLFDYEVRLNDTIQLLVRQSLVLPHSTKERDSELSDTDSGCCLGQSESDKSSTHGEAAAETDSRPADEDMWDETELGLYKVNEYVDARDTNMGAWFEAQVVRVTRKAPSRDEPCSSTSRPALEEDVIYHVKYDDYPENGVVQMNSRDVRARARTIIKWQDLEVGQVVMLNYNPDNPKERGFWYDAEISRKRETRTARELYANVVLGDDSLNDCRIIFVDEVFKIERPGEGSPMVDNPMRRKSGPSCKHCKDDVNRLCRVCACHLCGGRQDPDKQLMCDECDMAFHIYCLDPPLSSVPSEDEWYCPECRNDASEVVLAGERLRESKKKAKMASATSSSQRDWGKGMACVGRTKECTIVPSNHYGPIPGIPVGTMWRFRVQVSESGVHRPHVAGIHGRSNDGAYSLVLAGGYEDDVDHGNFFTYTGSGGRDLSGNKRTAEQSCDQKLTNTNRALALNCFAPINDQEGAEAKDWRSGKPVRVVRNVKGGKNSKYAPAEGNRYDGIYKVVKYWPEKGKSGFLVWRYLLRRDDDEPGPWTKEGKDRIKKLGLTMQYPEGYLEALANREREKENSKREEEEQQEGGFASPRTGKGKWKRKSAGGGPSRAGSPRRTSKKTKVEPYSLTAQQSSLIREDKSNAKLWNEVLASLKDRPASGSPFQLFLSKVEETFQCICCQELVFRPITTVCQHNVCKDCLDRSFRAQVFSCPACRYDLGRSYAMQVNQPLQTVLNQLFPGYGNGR
rCAG binder conf: small molecules binding CAG repeat RNA – biochemical, fluorescence, confirmation; 4,300 compounds, 70% hits; r(CAG) RNA repeat, TO-PRO-1 dye displacement fluorescence; inhibition, % at 3 µM; shares compounds with rCAG binder; AID 652065, 2013;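 active = inhibition above a per-plate cutoff, the mean inhibition of sample wells plus 3 SD, cut at about 35% in these data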;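 also: loss of TO-PRO-1 fluorescence as compound displaces dye from 1x1 AA loop RNA; 0% = DMSO only wells and 100% = 100 µM mitoxantrone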
DNA CAG counter: displacement of TO-PRO-1 from CAG DNA duplex, counter-screen for rCAG RNA repeat binder project, biochemical, fluorescence, TO-PRO-1 dye, d(CAG) DNA oligo; shares compounds with rCAG binder; 4,300 compounds, 94% hits; d(CAG) DNA oligo TO-PRO-1 dye displacement; inhibition, % at 3 µM;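 active = inhibition above its plate's cutoff, the mean test-well inhibition plus 3 SD, cut at about 4.8% in these data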;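 also: 0% = DNA dye mix with DMSO and 100% = 100 µM mitoxantrone; hits displace the dye from DNA and so lower well fluorescence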
The depositor's hits bear a star; . = no result shown. The list is not random: actives were taken first. Their share in the collection is about 3.5%.

SMILES	LEDGF integ inh	rCAG binder	MBD2 DNA inh	PG9 binder	DNMT1 inh	UHRF1 binding	rCAG binder conf	DNA CAG counter
CCN(CC)S(=O)(=O)c1cccc(-c2n[nH]c(=S)n2/N=C/c2ccc(Br)cc2)c1	-1	78*	-1	-2	0	-1	83*	48*
CC(=NO)C1(C)CC=CCC1CO (stereo unspecified)	-1	1	-7	1	-3	1	.	.
O=S1(=O)c2ccc(Br)cc2OC[C@H](Cc2ccccc2)N1Cc1cn(Cc2ccc(Cl)cc2)nn1	0	5	2	.	.	-2	.	.
CN1C(=O)/C(=C/c2ccccc2OCc2ccc(F)cc2)N(C)C1=S	0	2	-5	-1	5	-4	.	.
O=C(N/N=C/c1ccc([N+](=O)[O-])o1)c1cn(-c2ccccc2)nc1-c1ccccc1	3	39*	2	1	32	4	19	10*
O=C(COc1ccccc1O)N1CCN(C(=O)c2ccco2)CC1	1	2	-3	-1	1	2	.	.
Cc1ccc2nc(N3C(=O)C(O)=C(C(=O)c4ccc(C)o4)C3c3cccc(O)c3)sc2c1 (stereo unspecified)	-2	70*	0	0	1	-2	69*	33*
Cc1ccc(S(=O)(=O)Nc2cccc(S(=O)(=O)Nc3ccccc3C(=O)O)c2)c(C)c1	-1	67*	6	2	-5	0	65*	26*
Cc1ccc(/C=N/Nc2nc(C)cc(C)n2)cc1	1	-2	-2	-2	-6	1	.	.
CCCN1C(=O)C(NC(C)=O)c2ccccc21 (stereo unspecified)	2	-1	9	0	0	7	.	.
COc1ccc(CC(=O)Nc2ccc(S(=O)(=O)Nc3cc(C)nc(C)n3)cc2)cc1OC	-1	1	3	5	0	1	.	.
CCOC(=O)Cn1cc(CN2C(C(=O)OC)CN(C3CCCC3)CCS2(=O)=O)nn1 (stereo unspecified)	4	3	10	.	.	15	.	.
COc1cc(/C=C(\C(=O)O)c2ccc(S(=O)(=O)N3CCCC3)s2)ccc1OCCC(C)C	-2	72*	5	1	22	4	57*	20*
CCOC(=O)c1c(-c2ccccc2Cl)csc1NC(=O)CSc1nc(C)cc(=O)[nH]1	-1	38*	-3	-3	5	-1	45*	15*
COc1cccc([C@@H]2CC=C(C(=O)O)[C@H](c3ccccc3F)N2S(=O)(=O)c2ccc(C)cc2)c1	3	41*	1	-1	0	0	37*	9.0*
Cc1csc(NC(=O)c2cc(C)nc3ccccc23)n1	-4	0	-1	-2	-4	-2	.	.
CCCCCCCC(=O)Nc1ccc(S(=O)(=O)Nc2nccs2)cc1	-3	55*	-2	-2	2	1	41*	18*
O=C(CCCN1C(=O)/C(=C/c2cccs2)SC1=S)Nc1ccc(C(=O)O)cc1	-1	42*	4	-3	3	7	39*	7.8*
COc1ccc(C(=O)NC(=S)Nc2ccc(S(=O)(=O)Nc3cc(OC)nc(OC)n3)cc2)cc1	-3	58*	-4	0	-1	0	55*	20*
O=C(NCCc1ccc(Cl)cc1)C1CCN(S(=O)(=O)c2cccs2)CC1	2	0	6	-1	-5	18	.	.
CCC(=O)N1CCc2cc(Br)c(S(=O)(=O)N3CCC(C(=O)NCCCOC(C)C)CC3)cc21	-3	2	2	.	.	-2	.	.
CC(C)Cc1nnc(NC(=O)CN2C(=O)NC3(CCCC3)C2=O)s1	4	1	0	-1	-1	5	.	.
CC1=NN(c2nc(-c3ccc(C)cc3)cs2)C(=O)C1N=Nc1cccc(O)c1 (stereo unspecified)	1	37*	6	1	-8	-2	49*	22*
Cc1cc(C)c(Nc2cc(S(=O)(=O)O)c(N)c3c2C(=O)c2ccccc2C3=O)c(C)c1	-3	94*	1	-34	80*	23*	93*	79*
COCc1c(C(=O)OCc2nc3ccsc3c(=O)[nH]2)oc2ccccc12	-3	5	4	-1	1	1	.	.
SMILES	LEDGF integ inh	rCAG binder	MBD2 DNA inh	PG9 binder	DNMT1 inh	UHRF1 binding	rCAG binder conf	DNA CAG counter
COC(=O)Cn1ncc(N(C)Cc2ccccc2)c(Cl)c1=O	2	2	-2	0	1	-2	.	.
CN1c2ccccc2C(C)(C)C12C=Cc1cc(O)ccc1O2 (stereo unspecified)	9	13	-8	0	-27	-6	.	.
CCOC(=O)C1=C(C)N=c2s/c(=C\c3ccc(O)c([N+](=O)[O-])c3)c(=O)n2C1c1ccccc1OC (stereo unspecified)	-2	52*	0	3	-26	7	88*	64*
CCN1C(=O)/C(=C2\SC(=S)N(NC(=O)c3ccccc3O)C2=O)c2ccccc21	1	77*	-4	0	-1	1	86*	58*
CCOc1cc(/C=N/NC(=O)C2CC2)ccc1OC(C)C	2	-6	5	0	-1	-1	.	.
COc1ccc(/C=N/NC(=O)c2[nH]c3ccc(Br)cc3c2-c2ccccc2)c(C(=O)O)c1OC	-2	62*	-2	-1	-2	0	77*	43*
COc1ccc(OC)c(C2Nc3c(Cl)ccc(C(=O)O)c3C3C=CCC32)c1 (stereo unspecified)	9	50*	1	-1	0	1	26	7.1*
Cc1ccc(-c2c(C(=O)NC3CCCC3)oc(=O)c3ccccc23)cc1	6	3	4	.	.	2	.	.
COc1ccc(S(=O)(=O)NCC2CCCO2)cc1NC(=O)c1ccc(Cl)cc1 (stereo unspecified)	-2	-2	-4	0	0	-1	.	.
